For the assay, the target named is Voltage-dependent L-type calcium channel subunit alpha-1D (Homo sapiens) (UniProt Q01668). Nature of the assay: inhibitors of CaV1.3 ICDI-IQ binding, dose response, cell-based, HEK293, YFP-IQ/CFP-ICDI FRET, cherry-picks (AID 1053205). The following applies: HEK293 YFP-IQ/CFP-ICDI FRET ratio, 10 min; series mostly up to 35 µM.

Measured potencies and affinities stand elsewhere. Records with an inconclusive call do not appear. Active and inactive are the calls of the source.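 The calls were made as follows: active = compounds lowering the FRET ratio whose fitted half-maximal concentration is at most twice their top tested dose; inconclusive = flat partial drop between 30 and 70 percent, or bad fit; inactive = the rest.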

Sequence of Voltage-dependent L-type calcium channel subunit alpha-1D (Homo sapiens) (Q01668 whole entry, looked up): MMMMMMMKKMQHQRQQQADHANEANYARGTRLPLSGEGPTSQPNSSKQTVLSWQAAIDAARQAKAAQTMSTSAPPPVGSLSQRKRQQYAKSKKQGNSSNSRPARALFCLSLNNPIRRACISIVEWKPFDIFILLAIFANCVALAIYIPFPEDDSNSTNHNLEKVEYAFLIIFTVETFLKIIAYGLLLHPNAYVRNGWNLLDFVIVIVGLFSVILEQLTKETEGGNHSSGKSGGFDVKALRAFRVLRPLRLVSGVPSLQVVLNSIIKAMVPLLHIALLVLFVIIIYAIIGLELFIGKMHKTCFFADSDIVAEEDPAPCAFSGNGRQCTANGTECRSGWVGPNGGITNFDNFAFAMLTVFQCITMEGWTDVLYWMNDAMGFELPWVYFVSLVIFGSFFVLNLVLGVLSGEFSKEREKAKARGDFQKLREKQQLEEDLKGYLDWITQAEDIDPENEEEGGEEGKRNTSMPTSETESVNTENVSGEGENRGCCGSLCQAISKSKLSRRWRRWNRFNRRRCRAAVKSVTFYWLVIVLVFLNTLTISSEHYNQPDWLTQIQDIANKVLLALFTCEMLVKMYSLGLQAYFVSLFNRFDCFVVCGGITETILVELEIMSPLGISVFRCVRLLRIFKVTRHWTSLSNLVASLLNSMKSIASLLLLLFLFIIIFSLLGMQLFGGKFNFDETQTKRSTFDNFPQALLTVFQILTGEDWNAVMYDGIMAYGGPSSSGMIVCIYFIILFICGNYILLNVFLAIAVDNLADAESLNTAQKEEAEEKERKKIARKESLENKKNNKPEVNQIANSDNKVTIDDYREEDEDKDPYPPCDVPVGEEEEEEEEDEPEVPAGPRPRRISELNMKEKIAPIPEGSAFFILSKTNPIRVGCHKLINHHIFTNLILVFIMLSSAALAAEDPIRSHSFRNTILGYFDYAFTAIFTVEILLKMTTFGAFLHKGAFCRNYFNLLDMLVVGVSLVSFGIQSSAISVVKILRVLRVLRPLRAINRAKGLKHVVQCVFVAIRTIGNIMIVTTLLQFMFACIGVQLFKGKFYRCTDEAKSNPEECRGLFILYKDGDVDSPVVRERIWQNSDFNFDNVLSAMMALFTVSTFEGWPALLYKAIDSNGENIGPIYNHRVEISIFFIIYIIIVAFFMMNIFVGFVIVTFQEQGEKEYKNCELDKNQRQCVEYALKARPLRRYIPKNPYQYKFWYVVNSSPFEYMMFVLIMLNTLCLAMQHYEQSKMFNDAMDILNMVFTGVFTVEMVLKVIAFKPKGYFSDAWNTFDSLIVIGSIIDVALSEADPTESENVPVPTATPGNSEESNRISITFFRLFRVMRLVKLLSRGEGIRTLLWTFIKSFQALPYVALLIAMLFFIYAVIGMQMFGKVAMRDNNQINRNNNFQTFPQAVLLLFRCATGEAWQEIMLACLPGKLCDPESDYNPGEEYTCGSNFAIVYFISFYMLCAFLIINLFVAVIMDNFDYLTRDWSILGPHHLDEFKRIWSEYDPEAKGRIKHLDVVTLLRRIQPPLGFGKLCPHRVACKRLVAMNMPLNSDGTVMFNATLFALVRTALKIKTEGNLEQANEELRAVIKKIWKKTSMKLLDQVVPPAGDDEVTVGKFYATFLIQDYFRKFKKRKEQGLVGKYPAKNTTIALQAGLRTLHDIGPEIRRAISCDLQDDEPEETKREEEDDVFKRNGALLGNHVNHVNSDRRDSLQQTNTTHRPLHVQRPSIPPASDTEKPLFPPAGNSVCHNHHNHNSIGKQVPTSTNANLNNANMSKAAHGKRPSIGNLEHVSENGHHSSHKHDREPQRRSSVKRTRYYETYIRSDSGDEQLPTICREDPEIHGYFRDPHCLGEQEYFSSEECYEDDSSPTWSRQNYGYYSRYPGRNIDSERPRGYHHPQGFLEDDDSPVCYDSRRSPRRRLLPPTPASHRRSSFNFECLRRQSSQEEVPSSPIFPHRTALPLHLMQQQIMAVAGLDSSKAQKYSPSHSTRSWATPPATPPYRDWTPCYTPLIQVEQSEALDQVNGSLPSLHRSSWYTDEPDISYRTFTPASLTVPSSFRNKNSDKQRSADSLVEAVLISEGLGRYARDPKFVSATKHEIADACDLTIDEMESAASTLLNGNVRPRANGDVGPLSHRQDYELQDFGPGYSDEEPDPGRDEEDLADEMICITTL

As to `N#CC1=C(N)Oc2cc(O)ccc2C1c1ccc2c(c1)OCO2` (configuration not stated), the result was inactive. As for `CC(C)OP(=O)(O)NC(=O)c1ccccc1`, the outcome was inactive.

Values taken from PubChem BioAssay AID1053205 (Broad Institute, 2014).
